# From PubChem BioAssay
# A number with no mark means an inactive call. Activity calls are given as the source filed them.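 How the source made its calls, unless noted: active means mean inhibition over 43.08%, the solvent-only control mean plus 3 SD; inactive means the rest.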
# Tests used:
# [1] = biological target: Nuclear receptor coactivator 3 (Homo sapiens) (UniProt Q9Y6Q9); test: SRC3 coactivator transcriptional activity inhibitors, confirmation, cell-based, luminescence, quadruplicate (AID 588792); settings: HEK293 GAL4-SRC3 luciferase reporter, at 3.6 µM, stronger effect = higher value;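 further: 0% = DMSO treated cells and 100% = gossypol at 36 µM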
# Nuclear receptor coactivator 3 (Homo sapiens), sequence (Q9Y6Q9 whole entry, looked up, the tested form may be a part): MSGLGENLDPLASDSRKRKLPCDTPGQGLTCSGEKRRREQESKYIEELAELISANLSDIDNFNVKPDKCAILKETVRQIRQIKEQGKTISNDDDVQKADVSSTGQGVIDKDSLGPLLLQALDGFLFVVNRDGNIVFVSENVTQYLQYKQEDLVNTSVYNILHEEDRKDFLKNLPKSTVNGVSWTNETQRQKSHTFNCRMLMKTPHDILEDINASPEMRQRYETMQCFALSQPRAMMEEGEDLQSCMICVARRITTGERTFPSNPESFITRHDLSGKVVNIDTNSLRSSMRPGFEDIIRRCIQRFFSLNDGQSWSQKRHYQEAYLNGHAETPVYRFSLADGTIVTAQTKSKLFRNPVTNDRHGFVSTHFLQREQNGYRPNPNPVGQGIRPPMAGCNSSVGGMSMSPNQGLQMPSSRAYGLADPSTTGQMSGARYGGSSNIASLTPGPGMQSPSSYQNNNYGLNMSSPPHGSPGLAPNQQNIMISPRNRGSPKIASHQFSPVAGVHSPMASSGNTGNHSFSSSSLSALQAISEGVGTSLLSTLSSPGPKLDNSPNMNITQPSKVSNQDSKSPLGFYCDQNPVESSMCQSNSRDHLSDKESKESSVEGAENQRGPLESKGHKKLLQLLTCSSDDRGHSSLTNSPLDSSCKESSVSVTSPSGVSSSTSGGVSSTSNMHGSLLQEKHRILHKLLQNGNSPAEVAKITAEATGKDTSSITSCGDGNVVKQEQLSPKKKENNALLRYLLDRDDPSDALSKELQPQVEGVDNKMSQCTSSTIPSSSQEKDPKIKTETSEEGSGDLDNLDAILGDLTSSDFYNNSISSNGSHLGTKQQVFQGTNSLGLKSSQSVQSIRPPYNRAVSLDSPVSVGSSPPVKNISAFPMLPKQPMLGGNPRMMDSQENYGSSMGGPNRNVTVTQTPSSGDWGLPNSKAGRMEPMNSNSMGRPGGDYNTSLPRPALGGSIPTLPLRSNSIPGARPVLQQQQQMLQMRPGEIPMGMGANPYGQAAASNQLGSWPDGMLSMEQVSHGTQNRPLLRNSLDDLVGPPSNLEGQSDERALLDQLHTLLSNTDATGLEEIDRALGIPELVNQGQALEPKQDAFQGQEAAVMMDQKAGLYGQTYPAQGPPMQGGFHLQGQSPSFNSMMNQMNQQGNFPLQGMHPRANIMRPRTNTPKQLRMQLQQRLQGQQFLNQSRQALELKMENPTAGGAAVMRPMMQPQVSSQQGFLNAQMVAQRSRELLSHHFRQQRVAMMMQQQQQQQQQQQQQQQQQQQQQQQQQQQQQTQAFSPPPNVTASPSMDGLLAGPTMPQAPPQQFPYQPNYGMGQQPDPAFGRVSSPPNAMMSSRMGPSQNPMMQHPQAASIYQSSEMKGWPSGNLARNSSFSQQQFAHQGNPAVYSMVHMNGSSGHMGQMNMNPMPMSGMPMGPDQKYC
# [2] = tested on: transactivating tegument protein VP16 (Human herpesvirus 1), Gal4-VP16 luciferase reporter; test: VP16 transactivation inhibitors, counter-screen for SRC3 inhibitor project, cell-based, luminescence, high throughput (AID 588794; in the data active means inhibition above about 30%); settings: mammalian cells, VP16-driven luciferase reporter luminescence; at 3.6 µM; stronger effect = higher value
# [3] = biological target: Nuclear receptor coactivator 1 (Homo sapiens) (UniProt Q15788); test: SRC1 coactivator transcriptional activity inhibitors, confirmation, cell-based, luminescence, quadruplicate (AID 588820;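 active means mean inhibition above 46.68%, the untreated control wells mean plus 3 SD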;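 further: 0% = DMSO wells and 100% = gossypol 36 µM treated wells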); settings: HEK293 GAL4-SRC1 luciferase reporter, at 3.6 µM, stronger effect = higher value
# Nuclear receptor coactivator 1 (Homo sapiens), sequence (Q15788 whole entry, looked up, the tested form may be a part): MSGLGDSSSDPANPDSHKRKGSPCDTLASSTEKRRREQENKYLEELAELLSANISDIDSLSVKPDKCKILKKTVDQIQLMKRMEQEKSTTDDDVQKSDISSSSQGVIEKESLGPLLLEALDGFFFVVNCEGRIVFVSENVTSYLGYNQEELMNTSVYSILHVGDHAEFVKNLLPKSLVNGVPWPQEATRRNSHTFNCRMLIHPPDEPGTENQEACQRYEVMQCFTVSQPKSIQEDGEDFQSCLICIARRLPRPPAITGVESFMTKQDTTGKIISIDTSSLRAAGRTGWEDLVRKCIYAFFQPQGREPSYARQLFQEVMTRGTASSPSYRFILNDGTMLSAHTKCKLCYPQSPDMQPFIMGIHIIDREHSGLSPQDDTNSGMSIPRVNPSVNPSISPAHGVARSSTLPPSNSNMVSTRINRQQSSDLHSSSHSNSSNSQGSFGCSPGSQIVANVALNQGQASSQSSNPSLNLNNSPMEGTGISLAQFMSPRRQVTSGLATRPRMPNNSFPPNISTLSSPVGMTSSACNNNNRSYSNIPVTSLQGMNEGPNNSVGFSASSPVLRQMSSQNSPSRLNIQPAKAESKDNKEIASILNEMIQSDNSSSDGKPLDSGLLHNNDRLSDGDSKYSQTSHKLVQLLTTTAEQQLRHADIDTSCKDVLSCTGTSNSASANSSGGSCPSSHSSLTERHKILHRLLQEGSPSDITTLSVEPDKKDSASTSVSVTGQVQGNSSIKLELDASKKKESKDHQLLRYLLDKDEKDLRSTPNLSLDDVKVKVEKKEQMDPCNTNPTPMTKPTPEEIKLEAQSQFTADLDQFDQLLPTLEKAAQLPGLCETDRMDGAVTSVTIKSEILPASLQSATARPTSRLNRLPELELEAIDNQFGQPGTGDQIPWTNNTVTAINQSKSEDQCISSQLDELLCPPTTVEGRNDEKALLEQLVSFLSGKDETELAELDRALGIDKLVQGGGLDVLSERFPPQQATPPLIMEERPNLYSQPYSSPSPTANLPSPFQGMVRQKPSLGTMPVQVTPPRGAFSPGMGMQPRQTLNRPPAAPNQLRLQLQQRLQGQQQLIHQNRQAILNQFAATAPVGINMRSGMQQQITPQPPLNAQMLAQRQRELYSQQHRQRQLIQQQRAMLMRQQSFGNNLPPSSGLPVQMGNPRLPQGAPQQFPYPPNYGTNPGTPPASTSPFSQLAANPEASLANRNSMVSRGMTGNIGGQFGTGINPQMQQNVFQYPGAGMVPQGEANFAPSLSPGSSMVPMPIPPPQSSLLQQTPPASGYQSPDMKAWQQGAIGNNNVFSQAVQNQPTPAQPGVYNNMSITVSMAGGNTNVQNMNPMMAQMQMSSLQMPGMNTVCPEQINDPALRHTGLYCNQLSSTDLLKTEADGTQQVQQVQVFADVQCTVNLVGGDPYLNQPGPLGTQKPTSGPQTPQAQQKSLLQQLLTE
# [4] = VP16 transactivation inhibitors, counter-screen for SRC1 inhibitor project, cell-based, luminescence, high throughput (AID 588824; in the data active means inhibition above about 25%); settings: cell-based VP16 transactivation luciferase luminescence; at 3.6 µM; stronger effect = higher value
Compound,inhibition [1],inhibition [2],inhibition [3],inhibition [4]
O=C(Nc1ccc(Cn2cccn2)cc1)c1ccc(COc2cccc(Br)c2)cc1,1.93%,42.6% (active),-34.7%,30.4% (active)
CCOC(=O)c1cccc(NC(=O)CSc2nc3cccnc3n2C)c1,9.81%,25.1%,–,–
CC(=O)N1CCN(c2ncnc3ccccc23)CC1,29.2%,26.3%,45.1%,26.3% (active)
COc1ccc(C(C(=O)NC2CCCCC2)N(C(=O)CCl)c2ccc(C)cc2)cc1 (stereo not drawn),71.8% (active),52.9% (active),35.7%,49.2% (active)
Cc1sc(NC(=O)Cc2ccc3c(c2)OCO3)nc1-c1ccc2c(c1)CCN2C(=O)c1ccc(F)cc1,13.6%,30.3% (active),17.3%,25.9% (active)
CC(C)(C)[C@H]1C=C(C(=O)Nc2ccccc2)O[C@@H](OCCCCO)C1,-13.7%,-16.4%,-41.4%,-38%
CC(C)(C)c1cc[n+](C2=C([O-])c3ccccc3C(=O)/C2=N\S(=O)(=O)c2cccs2)cc1,9.53%,9.97%,-0.27%,7.69%
CCOc1cc(C(N)=O)cc(Br)c1OC,29.6%,20.8%,29.3%,14.2%
Cc1cc(CNC(=O)c2cccc([N+](=O)[O-])c2C)c2ccccc2n1,13.9%,41.2% (active),16%,35.8% (active)
Cc1ccc2nc(-c3ccncc3)c(NC3CCCC3)n2c1,38.8%,29.2%,27.3%,25.7% (active)
O=C(NC1CCCCCCC1)C1c2ccccc2C(=O)N1Cc1cccs1 (stereo not drawn),5.02%,14.6%,4.81%,9.14%
CCOc1ccc(-n2c(C)c(C(C)=O)c3cc(OC(C)=O)ccc32)cc1,67.3% (active),44.5% (active),65.8% (active),47.6% (active)
CCN(CC)c1ccc(/C=N/NC(=O)CNC(=O)C2COc3ccccc3O2)c(O)c1 (stereo not drawn),24.4%,17.7%,8.85%,18.9%
CCN(CC)CCNC(=O)c1ccc2c(c1NCCO)C(=O)c1ccccc1C2=O,-15.3%,-1.86%,-19.2%,-8.97%
O=C(c1ccncc1)N(Cc1cc2ccccc2[nH]c1=O)C1CCCCC1,40.7%,23.2%,42.2%,23.1%
